The text below walks through data of PubChem BioAssay (NCI).

Common to all, as to test: NCI-60 one-dose screen, 48 h (100 = growth as untreated, 0 = no growth, -100 = all killed)
In one assay the test system is SK-MEL-2 melanoma. Conditions: 10 µM unless noted.
Another assay has as its system EKVX NSCLC. Conditions: 10 µM unless noted.
The subject of the next assay is SN12C renal. The conditions noted are these: 10 µM unless noted.
A further assay has as its system UO-31 renal. Conditions: 10 µM unless noted.
For another assay, the system named is TK-10 renal. The conditions noted are these: 10 µM unless noted.
The test system of the next assay is ACHN renal. The conditions noted are these: 10 µM unless noted.
The test system of a further assay is CCRF-CEM leukemia. The conditions noted are these: 10 µM unless noted.
In a further assay the test system is SR leukemia. The conditions noted are these: 10 µM unless noted.
The next assay concerns RPMI-8226 leukemia. The conditions noted are these: 10 µM unless noted.
The test system of the next assay is OVCAR-8 ovarian. The conditions noted are these: 10 µM unless noted.
The test system of another assay is OVCAR-5 ovarian. The conditions noted are these: 10 µM unless noted.
In a further assay the test system is OVCAR-4 ovarian. The conditions noted are these: 10 µM unless noted.
A further assay relates to SK-OV-3 ovarian. Conditions: 10 µM unless noted.
In the next assay the test system is IGROV1 ovarian. Conditions: 10 µM unless noted.
Another assay relates to OVCAR-3 ovarian. The conditions noted are these: 10 µM unless noted.
For the next assay, the system named is NCI/ADR-RES ovarian. The conditions noted are these: 10 µM unless noted.
The next assay has as its system CAKI-1 renal. Conditions: 10 µM.
A further assay deals with A498 renal. Conditions: 10 µM unless noted.
In a further assay the test system is MOLT-4 leukemia. The conditions noted are these: 10 µM unless noted.
A further assay has as its system HS 578T breast. Conditions: 10 µM unless noted.

About 83,000 compounds went through this panel and 20% of them were active in at least one assay; those are over-represented in the sample as a whole.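 Compound tested at a single concentration for 48 hours in 96-well plates; a percent growth value below 10 was scored as active.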 A number with no mark means an inactive call. The source made the active and inactive calls.

Regarding `OCCOCC(F)(F)F`, the growth with SK-MEL-2 melanoma was 119%; in the assay on EKVX NSCLC, 97.9%; with SN12C renal, 116%; in the assay on UO-31 renal, 94.1%; in the assay on TK-10 renal, 116%; in the assay with ACHN renal it was 108%. In addition, the growth with CCRF-CEM leukemia is -0.0215% (active); in the assay with SR leukemia, 78.7%; in the assay on RPMI-8226 leukemia it was 90.2%; with OVCAR-8 ovarian, 116%; in the assay with OVCAR-5 ovarian it was 96%; in the assay with OVCAR-4 ovarian, 100%. The growth in the assay with SK-OV-3 ovarian is 113%; with IGROV1 ovarian, 113%; in the assay on OVCAR-3 ovarian it was 109%; with NCI/ADR-RES ovarian, 106%.
`CC(=O)Nc1ccc(OC(=O)c2ccccc2O)cc1`: the growth with SK-MEL-2 melanoma is 147%; with EKVX NSCLC, 93.4%; in the assay on SN12C renal it was 102%; in the assay with UO-31 renal, 88.7%; in the assay on TK-10 renal, 128%; in the assay with CAKI-1 renal, 91.3%. In addition, the growth in the assay with A498 renal is 84.5%; in the assay on CCRF-CEM leukemia, 95.9%; in the assay on MOLT-4 leukemia, 96.2%; in the assay with SR leukemia it was 96.9%; in the assay on RPMI-8226 leukemia, 101%; with OVCAR-8 ovarian, 110%. Further, the growth in the assay on OVCAR-4 ovarian is 105%; in the assay on SK-OV-3 ovarian, 105%; in the assay with IGROV1 ovarian, 115%; with OVCAR-3 ovarian it was 110%; in the assay with HS 578T breast, 99.4%; in the assay with NCI/ADR-RES ovarian, 102%.
`CCCCCCCCCCCC(=O)OCCNC(=O)C[n+]1ccccc1`: the growth in the assay on SK-MEL-2 melanoma was 97.7%; with EKVX NSCLC, 91.8%; with SN12C renal, 102%; in the assay with UO-31 renal, 83%; in the assay on TK-10 renal, 101%; in the assay on ACHN renal, 99.9%. Moreover, the growth with MOLT-4 leukemia is 104%; in the assay on RPMI-8226 leukemia, 100%; in the assay on OVCAR-8 ovarian, 97.4%; with OVCAR-5 ovarian, 113%; with OVCAR-4 ovarian, 105%; in the assay on SK-OV-3 ovarian it was 96.7%. Also, the figures for the growth with OVCAR-3 ovarian, in the assay on HS 578T breast and in the assay with NCI/ADR-RES ovarian were 115%, 139% and 113%, respectively.
In the case of `CC1(C)Cc2c(Br)c(Br)c(Br)c(OCC(O)CN3CCN(c4ccccn4)CC3)c2O1` (configuration not stated), the growth is 77.1% in the assay with SK-MEL-2 melanoma; 95.3% in the assay on EKVX NSCLC; 106% in the assay on SN12C renal; 47.7% in the assay with UO-31 renal; 66% with TK-10 renal; 85.8% in the assay on ACHN renal. Besides, the growth with A498 renal is 96.2%; in the assay on MOLT-4 leukemia, 52.9%; with RPMI-8226 leukemia, 52.1%; in the assay on OVCAR-8 ovarian, 88.6%; in the assay on OVCAR-5 ovarian, 102%; in the assay with OVCAR-4 ovarian, 112%. In addition, the growth with IGROV1 ovarian was -11.7% (active); in the assay on HS 578T breast, 89.2%; with NCI/ADR-RES ovarian, 75.3%.
Regarding `O=C(COc1ccc(Cl)cc1)N1CCN(Cc2ccc3c(c2)OCO3)CC1`, the growth is 123% with SK-MEL-2 melanoma; 85.9% with EKVX NSCLC; 91% in the assay on SN12C renal; 61.5% in the assay on UO-31 renal; 116% in the assay with TK-10 renal; 76.6% in the assay on CAKI-1 renal. For the same molecule, the growth is 84.5% in the assay on A498 renal; 97.4% with CCRF-CEM leukemia; 100% with MOLT-4 leukemia; 97.8% in the assay with SR leukemia; 88.7% in the assay on RPMI-8226 leukemia; 91.8% with OVCAR-8 ovarian. For the same molecule, the growth in the assay on OVCAR-4 ovarian was 94.5%; in the assay on SK-OV-3 ovarian, 93.5%; with IGROV1 ovarian, 106%; in the assay on OVCAR-3 ovarian, 99.2%; with HS 578T breast, 92.8%; with NCI/ADR-RES ovarian, 92.6%.
Regarding `O=C(C[n+]1cccc(Br)c1)c1ccc2c(c1)CCCC2`, the growth is 102% in the assay with SK-MEL-2 melanoma; 94.8% in the assay with EKVX NSCLC; 104% in the assay with SN12C renal; 90.1% in the assay on UO-31 renal; 105% in the assay on TK-10 renal; 108% in the assay with ACHN renal. Moreover, the growth in the assay with MOLT-4 leukemia was 86.2%; in the assay with SR leukemia, 99.3%; in the assay on RPMI-8226 leukemia, 96%; with OVCAR-8 ovarian it was 108%; in the assay with OVCAR-5 ovarian, 96.2%; in the assay on OVCAR-4 ovarian, 114%. Moreover, the growth was 89.7% in the assay on SK-OV-3 ovarian; 101% in the assay with IGROV1 ovarian; 99.9% in the assay on OVCAR-3 ovarian; 105% with HS 578T breast; 102% with NCI/ADR-RES ovarian.
On to `COc1ccc(/C=C/C(=O)c2ccc(-n3cc(CN4CCN(c5cc6c(cc5F)c(=O)c(C(=O)O)cn6C5CC5)CC4)nn3)cc2)cc1OC`, for which the growth with SK-MEL-2 melanoma was 97.4%; with EKVX NSCLC, 80%; in the assay with SN12C renal it was 14.9%; with UO-31 renal, 43.5%; in the assay on TK-10 renal, 80%; with CAKI-1 renal, 60%. Besides, the growth with A498 renal is 54.4%; with CCRF-CEM leukemia, 3.05% (active); in the assay with MOLT-4 leukemia, 10.5%; in the assay with SR leukemia, -12.4% (active); in the assay with RPMI-8226 leukemia, -15.8% (active); with OVCAR-8 ovarian, 39.7%. Moreover, the growth is 72.3% in the assay with OVCAR-5 ovarian; 73.7% with OVCAR-4 ovarian; 67.5% in the assay on SK-OV-3 ovarian; -24.8% (active) in the assay with IGROV1 ovarian; -16.1% (active) in the assay with OVCAR-3 ovarian; 21.5% in the assay with HS 578T breast. For the same molecule, in the assay with NCI/ADR-RES ovarian, the growth is 82%.
On to `Oc1ccc(Cl)cc1Sc1cc(Cl)ccc1O`, for which the growth with SK-MEL-2 melanoma was 94.1%; with EKVX NSCLC, 103%; with SN12C renal it was 86.3%; in the assay on UO-31 renal it was 74.6%; with TK-10 renal it was 104%; with ACHN renal, 90.1%. Also, the growth was 96.7% with CCRF-CEM leukemia; 80.9% in the assay with MOLT-4 leukemia; 90.4% in the assay on SR leukemia; 86.3% in the assay on RPMI-8226 leukemia; 90.8% in the assay on OVCAR-8 ovarian; 100% in the assay on OVCAR-5 ovarian. In addition, the growth is 70.2% in the assay on OVCAR-4 ovarian, 77% in the assay on OVCAR-3 ovarian, 108% with HS 578T breast and 101% in the assay on NCI/ADR-RES ovarian.
With `Cc1nccc2c3ccc(OCc4cn(Cc5ccc(Br)cc5)nn4)cc3n(CCCc3ccccc3)c12`, the growth in the assay with SK-MEL-2 melanoma was 80.7%; with EKVX NSCLC, 85.5%; in the assay with SN12C renal, 92.1%; in the assay on UO-31 renal, 71.2%; in the assay on TK-10 renal, 101%; in the assay on A498 renal, 91%. Moreover, the growth is 83.1% in the assay on CCRF-CEM leukemia; 90.8% in the assay on MOLT-4 leukemia; 77.8% in the assay on SR leukemia; 72.9% in the assay with RPMI-8226 leukemia; 60.8% in the assay on OVCAR-8 ovarian; 106% in the assay on OVCAR-5 ovarian. The growth in the assay with OVCAR-4 ovarian was 50.9%; in the assay on SK-OV-3 ovarian, 81.6%; with IGROV1 ovarian, 77.4%; with OVCAR-3 ovarian, 82.1%; in the assay on HS 578T breast, 66.9%; in the assay with NCI/ADR-RES ovarian, 78.8%.
